The whole screen tested about 2,100 compounds, of which about 760 (36%) were called active.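 Rule for the calls: active = thallium-flux fluorescence traces judged by eye to show enhanced or reduced glutamate response, manual score 1 or -1, so both directions (some results past the limit were not filed as active); inactive = the rest, including fluorescent or raised-baseline compounds.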 A selection follows.
Experiment: non-GIRK thallium flux modulation in mGlu8 cells, confirmation, counter-screen for GIRK activator project, cell-based, HEK-293 rmGlu8, no GIRK (AID 623868);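 note: extra codes mark interference with 3 for fluorescent and 4 for baseline rise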
Settings: thallium flux fluorescence, at 10 µM, actives lie on both sides, codes: 1 enhancer, -1 blocker, 0 none, thallium stimulus containing EC20 glutamate

SMILES	manual score
CCCCc1ccc(NC(=S)Nc2ccc(Cl)c(S(=O)(=O)N(C)C)c2)cc1	0 (inactive)
N=c1c2c(-c3ccccc3)c(-c3ccccc3)n(Cc3ccccc3)c2ncn1CCCO	0 (inactive)
CCC1(C)CC(c2csc(N)n2)CCO1 (stereo not drawn)	0 (inactive)
COc1cc(C(=S)N2CCCC2)cc(OC)c1OS(=O)(=O)c1ccc(NC(C)=O)cc1	-1 (active)
CCN(CC)c1ccc2cc(-c3nc4ccccc4[nH]3)c(=O)oc2c1	3 (inactive)
CN1CCN(CC(=O)N2c3ccccc3C(C)(c3ccccc3)CC2(C)C)CC1 (stereo not drawn)	0 (inactive)
COC(=O)C(C)Sc1nc2c(c(=O)n(C)c(=O)n2C)n1Cc1cccc(C)c1 (stereo not drawn)	0 (inactive)
N=c1c2c(ncn1CCN1CCOCC1)Oc1ccc3ccccc3c1C2c1ccccc1 (stereo not drawn)	0 (inactive)
COc1ccc(NC(=O)Nc2cc(C)ccc2OC)cc1	0 (inactive)
S=C(NCc1ccco1)Nc1ccc(Cl)c(Cl)c1	0 (inactive)
CCCSc1nc2sc3c(c2c(=O)[nH]1)CCN(Cc1ccccc1)C3	3 (inactive)
CN1CCN(Cc2cccc(Oc3ccc(Cl)cc3)c2)CC1	0 (inactive)
Cc1ccccc1NC1=C(Cl)C(=O)OC1OC(=O)c1ccco1 (stereo not drawn)	-1 (active)
O=C(CC(=O)c1cc(Cl)ccc1O)c1ccccc1	1 (active)
CN(C)/C=C/C(=O)/C=C/c1cn(-c2ncc(C(F)(F)F)cc2Cl)c2ccccc12	0 (inactive)
FC(F)Oc1ccccc1NC(=S)Nc1cccc(Cl)c1Cl	0.5 (inactive)
COc1ccc(-c2onc(C)c2-c2ccc(C(=O)OC(C)C)o2)c(O)c1	0 (inactive)
COc1ccc2nc(N=Nc3ccc(O)c4ccccc34)sc2c1	0 (inactive)
c1ccc2c(c1)oc1c(N3CCN(Cc4ccc5c(c4)OCO5)CC3)ncnc12	0 (inactive)
CCCc1cc(-c2n[nH]c(=S)n2CC(C)C)cs1	1 (active)
CN(C)C(=O)CSc1cccc2cccnc12	0 (inactive)
O=C(O)CCCCCNc1nc2ncn(Cc3ccccc3)c2c(=O)[nH]1	0 (inactive)
COCCNC(=O)CCCCCn1c(=S)[nH]c2ccccc2c1=O	0 (inactive)

SMILES	manual score
CCOC(=O)N1CCC(n2c(=S)[nH]c3ccccc3c2=O)CC1	1 (active)
COC(=O)c1sccc1NC(=O)CSc1ccccc1NS(=O)(=O)c1ccccc1Cl	1 (active)
Cc1ccc(NC(=S)NCc2ccccc2)cc1[N+](=O)[O-]	0 (inactive)
CCOC(=O)c1c(-c2ccccc2)csc1NC(=S)NC	1 (active)
CCOc1ccc(NC(=O)Nc2cc(C)ccc2OC)cc1	0 (inactive)
CCn1c(=S)[nH]c2nc3c(cc2c1=O)CCCC3	1 (active)
Cc1ccc(C2CC2c2n[nH]c(=S)n2-c2ccc(Cl)cc2)cc1 (stereo not drawn)	0 (inactive)
CCOC(=O)N1CCC(NC(=O)c2cnn3c2NC(c2ccco2)CC3C(F)(F)F)CC1 (stereo not drawn)	0 (inactive)
CCCCn1c(-c2ccc(Cl)cc2)nc2c(=O)n(C)c(=O)[nH]c21	0 (inactive)
O=C(Nc1nc2ccc(Cl)cc2s1)c1ccc(Br)o1	0.5 (inactive)
COc1cc(NC(=O)CCn2c(=O)[nH]c3ccsc3c2=O)cc(OC)c1	0 (inactive)
O=c1[nH]c(SCc2ccccc2Cl)nc2c1CCCC2	0 (inactive)
C=C(C)C1CC=C(C)/C(=N/NC(=O)COc2cccc(C)c2)C1 (stereo not drawn)	0 (inactive)
O=C(NNC(=O)c1cccnc1SCc1cccc([N+](=O)[O-])c1)c1ccccn1	1 (active)
Cc1conc1NC(c1cccs1)c1ccc2cccnc2c1O (stereo not drawn)	0.5 (inactive)
Cc1sc2ncnc(N(C)Cc3cccs3)c2c1C	-1 (active)
CN(C)c1nc(OCCNC(=O)COc2ccc(Cl)cc2Cl)nc(N2CCOCC2)n1	0 (inactive)
CCN(CC)C(=O)CN(c1ccc2c(c1)OCO2)S(C)(=O)=O	0 (inactive)
COc1ccc(-c2c3c(=O)n(C)c(=O)n(C)c3cn2-c2ccccc2)cc1	0 (inactive)
CC1(C)Cc2c(sc3[nH]c(=S)n(Cc4ccco4)c(=O)c23)CO1	1 (active)
O=C(NC(=S)Nc1ccc2c(c1)OCCO2)c1ccccc1	1 (active)
CCN(CC)CCn1c(NC(=O)c2ccc(Cl)cc2)nc2ccccc21	0 (inactive)
C/C(CC(=O)NC(C)C)=N\NC(=O)COc1cc(C)c(Br)cc1Br	0 (inactive)

SMILES	manual score
O=C(NC(=S)Nc1ccccc1Cl)c1csnn1	1 (active)
CC(C)CCNC(=O)C(C)N(Cc1ccc(F)cc1)C(=O)c1ccc(CN2CCCCC2)o1 (stereo not drawn)	0 (inactive)
S=C(Nc1ccccc1Oc1ccccc1)Nc1cccc(Cl)c1Cl	1 (active)
Cc1nn2c(NCCCN(C)C)c3c(nc2c1-c1ccccc1)CCC3	0 (inactive)
CCCCn1c(-c2csc(C(C)C)c2)n[nH]c1=S	1 (active)
COCC(C)OC(=O)c1c(N)n(CC(C)C)c2nc3ccccc3nc12 (stereo not drawn)	0 (inactive)
N#CC(C#N)=C1C=C2C=C(N3CCCCCC3)CCC2CC1 (stereo not drawn)	3 (inactive)
CC(C)OCCCn1c(=S)[nH]c2cc3c(cc2c1=O)OCO3	1 (active)
O=C(Oc1c(Cl)cc(Cl)c2cccnc12)c1ccco1	1 (active)
COCCN(C(=O)Cc1cccs1)C(C(=O)NCc1ccc(OC)cc1)c1ccccc1 (stereo not drawn)	0 (inactive)
COc1ccc(NC(=O)NC(C)c2ccncc2)cc1OC (stereo not drawn)	0 (inactive)
CCC(=O)N1c2ccc(C)cc2C2=NNC(=S)NC21O (stereo not drawn)	1 (active)
C/C(=N\NC(N)=S)c1ccc(Cl)s1	0.5 (inactive)
COc1cccc(N(CC(=O)NCc2cccnc2)S(C)(=O)=O)c1	0 (inactive)
COc1ccc2nc(/N=C/c3c(C)[nH]n(-c4ccc(C)cc4C)c3=O)sc2c1	1 (active)
CC12CN(Cc3ccccc3)CC(C)(CN(Cc3ccccc3)C1)C2=NO	0 (inactive)
O=C(NC(=S)Nc1ccccc1N1CCCC1)c1ccccc1[N+](=O)[O-]	1 (active)
COc1ccc(/C=N/n2c(-c3cccs3)n[nH]c2=S)cc1	1 (active)
CCCCN(CCCC)S(=O)(=O)c1ccc(NC(=O)c2ccc([N+](=O)[O-])cc2Cl)cc1	0 (inactive)
CCc1cc(C(=O)NNC(=S)Nc2ccccc2C)cs1	1 (active)
COC(=O)c1ccccc1NC(=O)Nc1cnccn1	0 (inactive)
O=C(NC(=S)Nc1nc2c(s1)CCCC2)c1ccccc1	0 (inactive)
